This is a sample that favours compounds with a hit; in the whole collection about 3.5% have one here.
GPR151 ag = human GPR151 activation | AID 1508602 | PathHunter beta-arrestin GPR151 cells, luminescence | activation, % at 11.2 µM | Q8TDV0 | 650,000 compounds, 1% hits; in the data active means activation above about 4.9%
MITF primary = inhibitors of human MITF; AID 1259374; O75030; AlphaScreen MITF homodimerization, bead proximity signal; 650,000 compounds, 0.91% hits; inhibition, % at 2.6 µM; in the data active means inhibition above about 50%
FBW7 act = human FBW7 E3 ligase activation, primary screen. Q969H0. AlphaScreen FBW7–phospho-cyclin E peptide binding, activator screen. normalized activity (activation), % at 26.1 µM. 650,000 compounds, 0.13% hits; in the data active means normalized activity above about 1.9%;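 further: purified mutant Fbw7 with reduced substrate affinity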
TEAD-YAP block = TEAD-YAP interaction inhibition; HEK-TIYL cells, TEAD-Gal4/YAP UAS-luciferase luminescence; 640,000 compounds, 1.4% hits; inhibition, % at 9.12 µM; in the data active means inhibition above about 32%
GPR151 conf act = human GPR151 activation, confirmation screen. AID 1508609. activation, % at 11.2 µM. 6,700 tested, under 10 active. shares compounds with GPR151 ag. GPR151 PathHunter beta-arrestin cells, luminescence, 90 min; % of EA-reagent control over plate median;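 active means mean percent activation across replicates above the confirmation screen cutoff of 4.91%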
GPR119 counter = activates human GPR119 in a GPR151 counter-screen. GPR119 PathHunter beta-arrestin cells, luminescence, 90 min; 0 = compound-well median, 100 = enzyme-acceptor control. AID 1508611. shares compounds with GPR151 ag. 6,700 compounds, 0.3% hits. activation, % at 11.2 µM;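 active means mean percent activation in the counterscreen above 29.09%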;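 further: counterscreen on off-target GPR119 to flag nonselective hits from the GPR151 activator screen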
Target sequence (Q8TDV5 whole entry, looked up): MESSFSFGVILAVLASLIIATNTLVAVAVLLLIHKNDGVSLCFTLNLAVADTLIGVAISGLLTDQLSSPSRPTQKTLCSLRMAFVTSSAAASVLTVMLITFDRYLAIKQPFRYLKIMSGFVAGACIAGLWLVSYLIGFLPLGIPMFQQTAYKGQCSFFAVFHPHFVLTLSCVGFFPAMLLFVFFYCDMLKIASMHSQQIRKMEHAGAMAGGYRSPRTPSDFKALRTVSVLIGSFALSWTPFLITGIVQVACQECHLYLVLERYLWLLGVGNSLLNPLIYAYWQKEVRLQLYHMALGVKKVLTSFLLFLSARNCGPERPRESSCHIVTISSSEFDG
Numbers stand for hits; . = inactive; / = no result shown.

SMILES	GPR151 ag	MITF primary	FBW7 act	TEAD-YAP block	GPR151 conf act	GPR119 counter
CCc1cccc(C)c1NC(=O)CSc1ncn[nH]1	7.4	.	.	.	.	.
Cc1sc2ncn(CC(=O)NCC(=O)NCc3ccccn3)c(=O)c2c1C	.	.	.	.	/	/
Cc1c(C(=O)Nc2cc(Sc3ccc(F)cc3)cc([N+](=O)[O-])c2)sc2ncn(Cc3ccccc3F)c(=O)c12	5.1	.	.	.	.	.
COc1ccc(C2C(C(=O)NCc3ccco3)c3ccccc3C(=O)N2C)cc1OC (stereo unspecified)	.	.	.	.	/	/
O=C(c1c(F)cccc1F)N1CCN(S(=O)(=O)c2ccc(Br)cc2)CC1	6.1	.	.	.	.	.
CC(=O)N(NC(=O)C(O)(c1cccc(C)c1)c1cccc(C)c1)c1ccc2ccccc2n1	.	.	.	.	/	/
COc1ccc(OC)c(C(=O)COC(=O)c2cc([N+](=O)[O-])ccc2NCCO)c1	.	.	.	.	/	/
Cc1ccc(S(=O)(=O)N2CCOC23CCN(S(=O)(=O)c2ccc(Cl)cc2)CC3)cc1	.	.	.	.	/	/
O=C(Cn1ncn2nc(-c3ccco3)cc2c1=O)NCc1ccccc1Br	.	.	.	.	/	/
COc1ccc(/C=N/N=c2\sc3ccccc3n2C)c(OC)c1	9.2	.	.	.	.	.
NC(=O)c1cc(NC(=O)c2ccco2)ccc1N1CCCCC1	6.5	.	.	.	.	.
COc1ccc(Nc2nc(N3CCN(C)CC3)c3ccccc3n2)cc1	9.5	.	.	.	.	.
CCc1ccc(C2=NC(c3ccc(C)cc3)NC(c3cc(Cl)ccc3O)C2)cc1 (stereo unspecified)	.	.	.	.	/	/
CCOc1ccc(C(=O)NC(=S)Nc2cccnc2)cc1[N+](=O)[O-]	.	.	.	.	/	/
Cc1cc2n(n1)C(c1cccc(O)c1)Nc1ccccc1-2 (stereo unspecified)	7.9	.	.	.	.	.
CC(C)CC(NC(=O)c1ccccc1)C(=O)OCc1ccccc1 (stereo unspecified)	5.6	.	.	.	.	.
CN(Cc1ccccc1)S(=O)(=O)c1ccc2[nH]c(=O)c(=O)[nH]c2c1	5.2	.	.	.	.	.
C/C(=N\NC(=O)c1ccc(CO)nc1)c1ccc(Br)cc1	.	.	.	.	/	/
Fc1ccc(C(c2nnnn2Cc2ccco2)N2CCN(Cc3ccccc3)CC2)cc1 (stereo unspecified)	5.8	.	.	.	.	.
COc1cc(Nc2ncc(C(=O)NCc3ccccc3)s2)cc(OC)c1OC	6.1	.	.	.	.	.
COC(=O)CCSc1ccc([N+](=O)[O-])cc1S(=O)(=O)N1CCOCC1	.	.	.	.	/	/
CCSc1sc(CC)cc1C1C(C#N)=C(N)N(N(C)C)C2=C1C(=O)CC(C)(C)C2 (stereo unspecified)	5.5	.	.	.	.	.
COc1ccccc1C(=O)Nc1ccnn1C1CCN(Cc2cccc(F)c2)CC1	6.6	.	.	.	.	.
COc1cc(C=Nc2ccc(C)c(F)c2)ccc1OC(C)=O	34.4	.	.	.	.	.
Cc1ccnc(-c2ncn(-c3ccc(Nc4nccc(-c5cc(F)cc(N6CCOCC6)c5)n4)cc3)n2)c1	.	.	.	.	/	/
SMILES	GPR151 ag	MITF primary	FBW7 act	TEAD-YAP block	GPR151 conf act	GPR119 counter
CC(=O)N1CCc2c(sc(NC(=O)C(C)(C)C)c2C(N)=O)C1	6.4	.	.	.	.	.
O=C(Nc1ccc(F)cc1F)C1CCN(C(=O)c2ccc(Br)cc2)CC1	5.5	.	.	.	.	.
O=P1(Nc2ccc(F)cc2F)C=C(c2ccccc2)OC(c2ccccc2)=C1	.	.	.	.	/	/
CC(=O)n1cc(/C=c2/sc3nc4ccccc4n3c2=O)c(-c2ccccc2)n1	.	.	.	.	/	/
CC(=O)N1CCOc2cc(S(=O)(=O)N3CCC(Cc4ccccc4)CC3)c(C)cc21	5.0	.	.	.	.	.
CCCNC(=O)C1CCC(CNS(=O)(=O)c2ccc(OC)cc2)CC1 (stereo unspecified)	.	.	.	.	/	/
O=C(NCCN1CCN(c2ccc(F)cc2)CC1)c1ccc(Cl)cc1	.	.	.	.	/	/
CCc1ccccc1NC(=O)c1ccc(F)c(S(=O)(=O)N2CCCCC2C)c1 (stereo unspecified)	6.7	.	.	.	.	.
Cc1ccc(-c2nc(-c3ccc([N+](=O)[O-])cc3)no2)cc1	.	.	.	.	/	/
COC(=O)c1cn(NC(=O)c2cccnc2Cl)c(=O)c2ccccc12	.	.	.	.	/	/
COc1cc(C(=O)Nc2cccc([N+](=O)[O-])c2)cc(OC)c1OC	.	.	.	.	/	/
Cc1ccc(NC(=O)Cn2c3ccccc3c(=O)c3ccc(Cl)cc32)cc1C	.	.	.	.	/	/
COc1cc(/C=N/N2C(C)CCCC2C)cc(Br)c1O (stereo unspecified)	8.2	.	.	.	.	.
C#CCN(Cc1ccco1)C(=O)CC1(c2ccccc2F)CC(=O)N(CCOC)C1=O (stereo unspecified)	6.7	.	.	.	.	.
CCCCNc1ncnc(N)c1[N+](=O)[O-]	.	.	.	.	/	/
CC(NC(=O)c1cccc(Br)c1)C1CCCO1 (stereo unspecified)	.	.	.	.	/	/
CC(=O)c1ccc(NC(=O)Cc2cccc3ccccc23)cc1	.	.	.	.	/	/
O=C1CC(=O)Nc2cc(S(=O)(=O)N3CCn4c3nc3ccccc34)ccc2N1	5.9	.	.	.	.	.
CCOc1ccc(C2C(C#N)=C(N)Oc3c2c(C)nn3-c2ccccc2)cc1OC (stereo unspecified)	6.4	.	.	.	.	.
COc1cc(Nc2ncnc3c2nc(Nc2cccc(N(C)C)c2)n3C(C)C)cc(OC)c1OC	.	.	.	.	/	/
COc1cccc(-c2nc(C3CCCN3C(=O)CCCC(=O)O)n3ccccc23)c1 (stereo unspecified)	5.7	.	.	.	.	.
O=C(Nc1ccc(Cl)cc1)/C(=C/c1cccc([N+](=O)[O-])c1)NC(=O)C1CCCCC1	6.2	.	.	.	.	.
COc1cc(Nc2nc(-c3ccc(N4CCOCC4)nc3)nc3c2ncn3Cc2ccc(C(F)(F)F)cc2)cc(OC)c1OC	6.6	.	.	.	.	.
Cc1ccc(-c2ccc(/C=C(\C#N)c3nn(CCO)c(N)c3C#N)o2)cc1Cl	.	.	.	.	/	/
COc1ccc(C)cc1NC(=O)NCc1ccco1	.	.	.	.	/	/
SMILES	GPR151 ag	MITF primary	FBW7 act	TEAD-YAP block	GPR151 conf act	GPR119 counter
O=C(N/N=C\C(Br)=C\c1ccccc1)c1ccccn1	.	.	.	.	/	/
Cc1cc2ccccc2nc1SCCN1CCOCC1	.	.	.	.	/	/
NC(=S)N1CCN=C1c1ccccc1	.	.	.	.	/	/
CC(=O)Nc1c2c(nn1-c1nc3ccccc3s1)CCC2	.	.	.	.	/	/
CC(C)c1ccc(Nc2nccn3c(-c4ccc(O)cc4)cnc23)cc1	.	.	.	.	/	/
COc1ccc(/C=N/NC(=O)c2cc(-c3cccc(OC)c3)n[nH]2)cc1	.	.	.	.	/	/
O=C1c2cccnc2C(=O)N1c1ccc(Oc2ccccc2)cc1	.	.	.	.	/	/
CCOc1ccc(S(=O)(=O)NCC(c2ccco2)S(=O)(=O)c2ccc(C)cc2)cc1 (stereo unspecified)	8.4	.	.	.	.	.
CC(=O)Oc1cccc(C(=O)Nc2nc(C(C)(C)C)cs2)c1	7.3	.	.	.	.	.
